Here are results for eight compounds from PubChem BioAssay (Tox21).

Results filed as inconclusive are left out. The source made the active and inactive calls. Unless noted, the call rests on the fitted dose curve; in most records, active means well fitted curve in the direction sought with a large enough effect in the repeat runs; inconclusive means weak or mixed curves; inactive means no such curve, though single readings can be large; an effect the other way counts as inactive or inconclusive.

Assay [1] is described as follows: qHTS assay to identify small molecule agonists of the androgen receptor (AR) signaling pathway in the presence of an antagonist - cell viability counter screen (AID 1259379). Further: nearly all actives have a fitted effect of over 25% in size. Further: potency means the concentration at half of the fitted maximal effect. The procedure, abridged: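 A CellTiter-Fluor read-out measured viability of MDA-kb2 reporter cells (MMTV promoter with AR and GR response elements). Treatment: nilutamide 3.0uM final with compounds at 15 concentrations, 16 hr, 37C, 0% CO2.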
For orientation: qHTS replaces the single test concentration by a dilution series.

Assay [2] in a line: qHTS assay to identify small molecule antagonists of the estrogen receptor beta (ER-beta) signaling pathway - cell viability counter screen (AID 1259382). Further: nearly all actives have a fitted effect of over 55% in size. Further: potency means the concentration at half of the fitted maximal effect. An outline of the steps:
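Agonist-stimulated (1nM E2) ER-beta-UAS-bla HEK293T cells are incubated with library compounds for 16 hr at 37C. Cell viability is then assessed in the reporter-assay wells by adding CellTiter-Glo and reading luminescence after 30 min.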

Assay [3] concerns the target Estrogen receptor (Homo sapiens) (UniProt P03372). In words: qHTS assay to identify small molecule agonists of the estrogen receptor alpha (ER-alpha) signaling pathway in the presence of an antagonist (AID 1259383; calls by dose curve; further: nearly all actives have a fitted effect of over 15% in size; further: potency means the concentration at half of the fitted maximal effect; on activation: top concentration of the series differs between compounds). The procedure, abridged: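 Using VM7Luc4E2 cells seeded 24hr before treatment, antagonist ICI-182,780 (10.0nM final) was added, followed by compounds at 15 concentrations. Plates incubated 22hr; ONE-Glo luminescence quantified reporter activity.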

Assay [4] in a line: qHTS assay to identify small molecule agonists or antagonists of the thyroid stimulating hormone receptor (TSHR) signaling pathway - wild type cell line counter screen (AID 1259384; calls by dose curve). An outline of the steps:
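Wild-type HEK293 cells were plated 18 h at 37 C/5% CO2, pin-dosed with compound plus Ro20-1724 medium, held 30 min at room temperature, then given cAMP-d2 and anti-cAMP-cryptate; fluorescence was read after 1 h. Fifteen concentrations, triplicate.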

Assay [5] concerns the target Thyrotropin receptor (Homo sapiens) (UniProt P16473). As to the kind of experiment: qHTS assay to identify small molecule antagonists of the thyroid stimulating hormone receptor (TSHR) signaling pathway (AID 1259385; calls by dose curve; further: nearly all actives have a fitted effect of over 20% in size; further: potency means the concentration at half of the fitted maximal effect). The procedure, abridged: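 TSHR-HEK293 cells were plated and held 18 h at 37C/5% CO2, then given compound plus Ro20-1724 and stimulated with TSH at 1.5 ng/mL final. After 30 min at room temperature, cAMP was detected with cAMP-d2/anti-cAMP-cryptate (1 h) by fluorescence.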

Assay [6] in a line: qHTS assay to identify small molecule agonists of the TGF-beta/Smad signaling pathway - cell viability counter screen (AID 1346829). Further: nearly all actives have a fitted effect of over 45% in size. Further: potency means the concentration at half of the fitted maximal effect. The procedure, abridged:
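Here the cytotoxicity of library compounds is measured in SBE-bla HEK 293T cells treated for 5 hr, using CellTiter-Glo added to wells already read for the beta-lactamase reporter.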

Assay [7] in a line: qHTS assay to identify small molecule agonists of the TGF-beta/Smad signaling pathway (AID 1346859; active means well fitted activation curve with a large enough effect in the signal ratio in the repeat runs, not every such curve was filed as active; the % refers to the signal ratio; further: series mostly up to about 77 µM). An outline of the steps: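 Screening used HEK 293T SBE-bla cells at 4,000/well. Test agents: 5 hr, 37 C. Detection: FRET substrate, 2 hr RT, then excitation 405 nm with emissions at 460 and 530 nm.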
Assay [8] concerns the target Thyrotropin-releasing hormone receptor (Homo sapiens) (UniProt P34981). In words: qHTS assay to identify small molecule antagonists of the thyrotropin-releasing hormone receptor (TRHR) signaling pathway (AID 1346877; active means well fitted inhibition curve with a large enough effect in the repeat runs, not every such curve was filed as active; further: series mostly up to about 51 µM). The procedure, abridged: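 Screening used HEK293 cells engineered with TRHR, with a brief 5 min room-temperature compound exposure preceding addition of TRH to 1 nM. The read-out was kinetic calcium-dye fluorescence, concentration-response from 15 doses in triplicate.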

Assay [9] is described as follows: Caspase-3/7 induction in HepG2 cells by small molecules, qHTS assay (AID 1346978). Further: nearly all actives have a fitted effect of over 15% in size. Further: potency means the concentration at half of the fitted maximal effect. An outline of the steps: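 Wild-type HepG2 cells (2,000/well) were settled 5 h at 37 C, 5% CO2, then exposed to compounds in DMSO for 17 h. Caspase-3/7 activity was read by luminescence 30 min after adding Caspase-Glo 3/7 reagent at room temperature.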
A short description of assay [10]: qHTS assay to identify small molecule agonists of the estrogen receptor beta (ER-beta) signaling pathway - cell viability counter screen (AID 1259380). Further: nearly all actives have a fitted effect of over 30% in size. Further: potency means the concentration at half of the fitted maximal effect. An outline of the steps:
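Cells used were ER-beta-UAS-bla HEK293T in medium with 2% charcoal-stripped FBS. They were treated for 16 hr at 37C. Viability came from CellTiter-Glo luminescence.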

A short description of assay [11]: Human pregnane X receptor (PXR) small molecule agonists, qHTS cell viability counter screen (AID 1346977). Further: nearly all actives have a fitted effect of over 50% in size. Further: potency means the concentration at half of the fitted maximal effect. The procedure, abridged: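 In each well, the PXR reporter HepG2 line was checked for viability: CellTiter-Fluor reagent added 23hr post-dosing, fluorescence read after 1hr incubation at 37C.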
Assay [12] addresses Progesterone receptor (Homo sapiens) (UniProt P06401). In words: qHTS assay to identify small molecule agonists of the progesterone receptor (PR) signaling pathway (AID 1346784; calls by dose curve; further: nearly all actives have a fitted effect of over 30% in size; further: potency means the concentration at half of the fitted maximal effect). The procedure, abridged: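 Reporter assay, GripTite PR-UAS-bla HEK 293T cells: 16 hr exposure to DMSO-dissolved compounds at 37C, 5% CO2, in steroid-depleted (2% charcoal-stripped FBS) medium; beta-lactamase measured by FRET fluorescence.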

Assay [13] has the same target. As to the kind of experiment: qHTS assay to identify small molecule antagonists of the progesterone receptor (PR) signaling pathway (AID 1346795; active means well fitted inhibition curve with a large enough effect in the signal ratio in the repeat runs, not every such curve was filed as active; the % refers to the signal ratio). The procedure, abridged:
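Stimulus R5020 at 1 nM final; cells HEK293T PR-UAS-bla; medium with 2% charcoal-stripped FBS; compound exposure 16 hr at 37C, 5% CO2; detection by FRET beta-lactamase substrate, 2 hr, room temperature.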

Assay [14] is described as follows: qHTS assay to identify small molecule antagonists of the progesterone receptor (PR) signaling pathway - cell viability counter screen (AID 1346798). Further: nearly all actives have a fitted effect of over 50% in size. Further: potency means the concentration at half of the fitted maximal effect. An outline of the steps:
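In the same plates used for the beta-lactamase readout, cell viability of compound- and R5020-treated PR-UAS-bla HEK293T cells (16 hr, 37C) was assessed by CellTiter-Glo luminescence.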

The nature of assay [15]: qHTS assay to identify small molecule agonists of the progesterone receptor (PR) signaling pathway - cell viability counter screen (AID 1346799; calls by dose curve; further: nearly all actives have a fitted effect of over 45% in size). The procedure, abridged:
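Multiplexed viability read: CellTiter-Glo luminescence, 30 min RT, following LiveBLAzer FRET measurement on PR-UAS-bla HEK293T cells exposed to compounds 16 hr.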

Assay [16] can be described thus: qHTS assay to identify small molecule antagonists of the TGF-beta/Smad signaling pathway - cell viability counter screen (AID 1346824). Further: nearly all actives have a fitted effect of over 50% in size. The procedure, abridged: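 SBE-bla HEK 293T cells were plated overnight at 37 C, then given compounds in DMSO plus TGF-beta1 (added as 0.25 ng/mL solution) for 5 hr. After the bla read, CellTiter-Glo was added to the same wells and luminescence read after 30 min at room temperature.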

Assay [17] deals with Thyrotropin-releasing hormone receptor (Homo sapiens) (UniProt P34981). As to the kind of experiment: qHTS assay to identify small molecule agonists of the thyrotropin-releasing hormone receptor (TRHR) signaling pathway (AID 1346891; calls by dose curve; further: series mostly up to about 58 µM). The procedure, abridged: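 Readout was intracellular calcium fluorescence in TRHR-Hek293 cells. Cells were incubated 18 h, dye-loaded 2 h at 37 °C, and treated with compound in agonist mode.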

The nature of assay [18]: qHTS assay to identify small molecule agonists of the estrogen receptor alpha (ER-alpha) signaling pathway in the presence of an antagonist - cell viability counter screen (AID 1259386).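 Further: cells exposed to compounds for 22 h at 37 °C before the viability read; nearly all actives have a fitted effect of over 30% in size.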 Further: potency means the concentration at half of the fitted maximal effect. The procedure, abridged:
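ICI-182,780 at 10.0nM final accompanies the compound titration (15 concentrations, 22hr, 37C) on VM7Luc4E2 cells. The CellTiter-Fluor fluorescence readout runs in the same wells as the luciferase assay.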

The target in assay [19] is Androgen receptor (Homo sapiens) (UniProt P10275). In words: qHTS assay to identify small molecule agonists of the androgen receptor (AR) signaling pathway in the presence of an antagonist (AID 1259381; calls by dose curve; further: nearly all actives have a fitted effect of over 15% in size; further: potency means the concentration at half of the fitted maximal effect). The procedure, abridged:
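Using human MDA-kb2 cells with an MMTV promoter–luciferase construct (AR and GR response elements), agonist activity is scored under 3.0uM nilutamide (final) co-treatment; 16hr incubation, 37C, luminescence readout via ONE-Glo.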

Chain of Thyrotropin-releasing hormone receptor (Homo sapiens) (P34981 whole entry, looked up): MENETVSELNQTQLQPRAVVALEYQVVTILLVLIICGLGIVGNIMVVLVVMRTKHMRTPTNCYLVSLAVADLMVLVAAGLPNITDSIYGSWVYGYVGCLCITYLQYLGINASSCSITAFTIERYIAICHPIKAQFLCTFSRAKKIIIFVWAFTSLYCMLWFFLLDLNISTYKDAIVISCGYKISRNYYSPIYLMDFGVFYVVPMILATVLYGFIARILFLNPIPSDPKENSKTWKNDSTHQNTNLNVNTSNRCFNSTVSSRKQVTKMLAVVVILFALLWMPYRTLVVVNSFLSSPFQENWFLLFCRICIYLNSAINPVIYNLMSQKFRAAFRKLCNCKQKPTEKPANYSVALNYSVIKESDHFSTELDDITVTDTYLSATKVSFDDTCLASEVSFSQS
Chain of Androgen receptor (Homo sapiens) (P10275 whole entry, looked up): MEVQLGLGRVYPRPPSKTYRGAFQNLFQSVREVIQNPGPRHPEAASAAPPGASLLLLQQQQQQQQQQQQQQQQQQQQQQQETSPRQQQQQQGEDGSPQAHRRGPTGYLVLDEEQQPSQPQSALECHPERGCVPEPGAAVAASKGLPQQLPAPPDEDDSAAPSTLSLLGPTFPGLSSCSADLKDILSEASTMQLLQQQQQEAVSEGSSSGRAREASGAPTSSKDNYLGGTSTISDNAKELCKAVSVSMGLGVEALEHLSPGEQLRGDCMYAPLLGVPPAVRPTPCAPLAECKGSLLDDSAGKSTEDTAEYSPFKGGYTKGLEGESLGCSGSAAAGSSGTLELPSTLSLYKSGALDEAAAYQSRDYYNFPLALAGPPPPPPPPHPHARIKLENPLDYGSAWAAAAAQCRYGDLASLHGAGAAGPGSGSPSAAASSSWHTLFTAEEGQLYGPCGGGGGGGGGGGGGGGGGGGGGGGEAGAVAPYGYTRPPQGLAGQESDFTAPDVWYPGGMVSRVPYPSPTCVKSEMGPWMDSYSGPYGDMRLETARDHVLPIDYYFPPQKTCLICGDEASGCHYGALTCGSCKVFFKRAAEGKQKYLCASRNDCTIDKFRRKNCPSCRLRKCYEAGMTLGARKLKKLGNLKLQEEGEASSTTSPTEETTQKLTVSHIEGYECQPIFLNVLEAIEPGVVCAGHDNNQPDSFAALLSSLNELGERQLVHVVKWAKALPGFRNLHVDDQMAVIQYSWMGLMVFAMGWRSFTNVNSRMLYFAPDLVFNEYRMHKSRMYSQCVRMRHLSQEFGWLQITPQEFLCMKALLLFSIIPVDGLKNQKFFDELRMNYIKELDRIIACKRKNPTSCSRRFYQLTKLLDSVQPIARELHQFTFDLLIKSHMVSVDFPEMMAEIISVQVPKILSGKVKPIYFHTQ
Chain of Estrogen receptor (Homo sapiens) (P03372 whole entry, looked up): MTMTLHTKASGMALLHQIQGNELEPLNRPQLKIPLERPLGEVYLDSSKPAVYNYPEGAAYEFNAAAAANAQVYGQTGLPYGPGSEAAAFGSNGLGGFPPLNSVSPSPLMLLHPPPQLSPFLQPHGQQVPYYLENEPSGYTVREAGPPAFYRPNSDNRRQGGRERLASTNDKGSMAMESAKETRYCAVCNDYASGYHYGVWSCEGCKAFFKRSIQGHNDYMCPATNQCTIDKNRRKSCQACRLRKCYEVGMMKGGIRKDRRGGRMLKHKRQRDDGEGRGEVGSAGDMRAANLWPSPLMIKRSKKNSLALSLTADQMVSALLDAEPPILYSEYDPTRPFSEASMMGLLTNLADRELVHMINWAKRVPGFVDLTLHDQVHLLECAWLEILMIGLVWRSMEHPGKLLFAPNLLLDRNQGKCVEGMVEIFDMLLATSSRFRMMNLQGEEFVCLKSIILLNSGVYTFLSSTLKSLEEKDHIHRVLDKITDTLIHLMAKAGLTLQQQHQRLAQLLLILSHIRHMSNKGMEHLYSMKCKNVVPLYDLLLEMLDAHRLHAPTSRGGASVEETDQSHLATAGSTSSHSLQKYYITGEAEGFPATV
Chain of Thyrotropin receptor (Homo sapiens) (P16473 whole entry, looked up): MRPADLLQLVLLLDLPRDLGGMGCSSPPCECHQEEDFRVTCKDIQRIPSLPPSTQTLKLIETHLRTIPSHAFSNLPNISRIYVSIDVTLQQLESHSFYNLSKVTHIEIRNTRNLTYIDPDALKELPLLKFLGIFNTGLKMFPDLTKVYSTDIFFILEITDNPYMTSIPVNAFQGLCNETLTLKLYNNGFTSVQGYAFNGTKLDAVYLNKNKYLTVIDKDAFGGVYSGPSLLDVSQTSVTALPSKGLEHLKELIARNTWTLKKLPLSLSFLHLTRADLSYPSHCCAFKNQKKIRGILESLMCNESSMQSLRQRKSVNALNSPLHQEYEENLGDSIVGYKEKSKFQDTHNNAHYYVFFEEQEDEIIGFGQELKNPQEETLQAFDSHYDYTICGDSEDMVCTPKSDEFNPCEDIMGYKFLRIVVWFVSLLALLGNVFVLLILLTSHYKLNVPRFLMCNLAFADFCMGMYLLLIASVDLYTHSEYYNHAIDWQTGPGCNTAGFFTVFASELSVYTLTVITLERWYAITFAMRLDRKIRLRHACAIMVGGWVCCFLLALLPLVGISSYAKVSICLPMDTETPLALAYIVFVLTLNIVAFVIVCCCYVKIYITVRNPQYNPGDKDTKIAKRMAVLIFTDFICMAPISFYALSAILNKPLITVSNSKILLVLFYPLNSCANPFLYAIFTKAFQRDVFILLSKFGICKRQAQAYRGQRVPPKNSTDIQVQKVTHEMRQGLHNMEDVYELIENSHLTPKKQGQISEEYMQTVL
Chain of Progesterone receptor (Homo sapiens) (P06401 whole entry, looked up): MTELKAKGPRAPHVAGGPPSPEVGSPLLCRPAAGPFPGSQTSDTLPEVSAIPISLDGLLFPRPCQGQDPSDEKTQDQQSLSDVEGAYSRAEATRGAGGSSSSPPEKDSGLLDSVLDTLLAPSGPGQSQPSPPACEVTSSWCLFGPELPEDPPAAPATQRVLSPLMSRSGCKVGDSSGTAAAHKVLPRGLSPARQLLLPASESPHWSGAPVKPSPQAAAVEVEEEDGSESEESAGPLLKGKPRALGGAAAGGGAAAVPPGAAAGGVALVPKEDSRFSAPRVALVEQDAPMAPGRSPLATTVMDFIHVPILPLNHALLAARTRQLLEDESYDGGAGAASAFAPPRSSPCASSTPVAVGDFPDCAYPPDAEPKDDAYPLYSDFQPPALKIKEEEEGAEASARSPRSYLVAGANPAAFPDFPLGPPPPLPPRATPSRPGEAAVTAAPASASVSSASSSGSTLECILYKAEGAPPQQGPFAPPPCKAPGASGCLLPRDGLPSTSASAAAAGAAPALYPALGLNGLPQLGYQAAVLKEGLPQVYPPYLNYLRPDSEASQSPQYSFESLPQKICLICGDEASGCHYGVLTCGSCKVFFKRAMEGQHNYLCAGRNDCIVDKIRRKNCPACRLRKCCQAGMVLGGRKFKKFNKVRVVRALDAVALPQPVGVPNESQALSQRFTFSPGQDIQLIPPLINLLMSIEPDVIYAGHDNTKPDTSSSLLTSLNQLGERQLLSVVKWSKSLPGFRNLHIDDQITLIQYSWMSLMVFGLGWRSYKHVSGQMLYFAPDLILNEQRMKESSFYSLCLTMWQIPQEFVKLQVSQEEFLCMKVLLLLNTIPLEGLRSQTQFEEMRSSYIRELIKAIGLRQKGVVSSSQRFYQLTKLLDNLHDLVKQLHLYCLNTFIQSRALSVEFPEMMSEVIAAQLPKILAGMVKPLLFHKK

As to `C=CCC1=C(C)C(OC(=O)C2C(C=C(C)C)C2(C)C)CC1=O` (configuration not stated), the Potency in assay [1] and in assay [5] was 61.1 µM (active) throughout. Further, the Potency entry in assay [2], in assay [3], in [6], in assay [8] and in [9] was “inactive” each time. Besides, the call in assay [4] and in assay [7] was inactive.
Consider `CCCN(CCC)c1c([N+](=O)[O-])cc(S(N)(=O)=O)cc1[N+](=O)[O-]`, for which the Potency in [1] is 51.8 µM (active); in assay [10], 23.1 µM (active); in [3], 65.2 µM (active); in assay [6], 58.6 µM (active); in assay [11], 50.1 µM (active); in assay [9] it was 57.2 µM (active). The compound was classed as inactive in assay [4].
Consider `O=C1NCN(c2ccccc2)C12CCN(CC1COc3ccccc3O1)CC2` (configuration not stated), for which the Potency in assay [10] is 11.9 µM (active). Also, the Potency result in assay [3], in assay [5], in assay [12], in assay [13], in assay [14] and in assay [15] was “inactive” each time. The Potency result in assay [16], in [6], in assay [17], in [11] and in [9] was “inactive” in each case. Also, the result in [4] and in [7] was inactive.
As for `ClC1=C(Cl)[C@]2(Cl)[C@@H]3[C@@H]4C[C@@H]([C@H]5O[C@@H]45)[C@@H]3[C@@]1(Cl)C2(Cl)Cl`, the Potency result in [3] and in assay [18] was “inactive” in each case. Also, the compound was classed as inactive in assay [4].
Take `Clc1ccc(C(Cl)(Cl)Cl)c(Cl)c1`: the Potency result in assay [1], in [18], in assay [13], in assay [16], in assay [6] and in [8] was “inactive” throughout. In addition, the Potency entry in assay [17], in [11] and in assay [9] was “inactive” throughout. Moreover, the outcome in [4] and in assay [7] was inactive. Further, the Potency in [14] is 48.9 µM (active).
With `C[C@]12Cc3nonc3C[C@@H]1CC[C@@H]1[C@@H]2CC[C@@]2(C)[C@H]1CC[C@]2(C)O`, the Potency in assay [10] was 26.6 µM (active); in [19] it was 0.0237 µM (active); in assay [2], 29.8 µM (active); in assay [12], 1.19 µM (active). The Potency result in assay [3], in assay [5], in assay [18], in assay [17], in assay [11] and in [9] was “inactive” throughout. Besides, the call in [4] and in assay [7] was inactive.
`CC[C@H]1C[C@@H]2C[C@H]3c4[nH]c5ccc(OC)cc5c4CCN(C2)[C@@H]13`: the Potency entry in assay [10], in assay [19], in assay [3], in assay [12], in assay [16] and in [6] was “inactive” throughout. For the same compound, the Potency result in assay [17] and in [9] was “inactive” throughout. The outcome in assay [7] was inactive. The Potency in [11] is 47.7 µM (active).
Turning to `Nc1c(Oc2ccccc2)cc(O)c2c1C(=O)c1ccccc1C2=O`, the Potency result in [10], in [19], in assay [2], in assay [12], in assay [13] and in [14] was “inactive” in each case. For the same compound, the Potency entry in assay [15], in assay [16], in [6], in assay [8], in assay [17] and in assay [9] was “inactive” throughout. The Potency in [3] is 1.88 µM (active); in [18], 26.6 µM (active). For the same compound, the compound was classed as inactive in [7].
